Source: paper PMC4336329 (PLoS ONE, 2015)
Screen size: about 310,000 compounds; about 14,000 (4.5%) showed an effect of 50% or more. The effect is printed as a negative number. The full list was thinned out, with strong results kept by preference.

target: human ether-à-go-go-related gene (hERG) potassium channel (human, UniProt Q12809); assay: primary screen, population patch clamp on CHO cells stably expressing hERG; higher = less effect of the substance
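Also: peak tail current of the secondary pulse compared with the same well before compound.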

Chain of human ether-à-go-go-related gene (hERG) potassium channel (Q12809 whole entry, looked up): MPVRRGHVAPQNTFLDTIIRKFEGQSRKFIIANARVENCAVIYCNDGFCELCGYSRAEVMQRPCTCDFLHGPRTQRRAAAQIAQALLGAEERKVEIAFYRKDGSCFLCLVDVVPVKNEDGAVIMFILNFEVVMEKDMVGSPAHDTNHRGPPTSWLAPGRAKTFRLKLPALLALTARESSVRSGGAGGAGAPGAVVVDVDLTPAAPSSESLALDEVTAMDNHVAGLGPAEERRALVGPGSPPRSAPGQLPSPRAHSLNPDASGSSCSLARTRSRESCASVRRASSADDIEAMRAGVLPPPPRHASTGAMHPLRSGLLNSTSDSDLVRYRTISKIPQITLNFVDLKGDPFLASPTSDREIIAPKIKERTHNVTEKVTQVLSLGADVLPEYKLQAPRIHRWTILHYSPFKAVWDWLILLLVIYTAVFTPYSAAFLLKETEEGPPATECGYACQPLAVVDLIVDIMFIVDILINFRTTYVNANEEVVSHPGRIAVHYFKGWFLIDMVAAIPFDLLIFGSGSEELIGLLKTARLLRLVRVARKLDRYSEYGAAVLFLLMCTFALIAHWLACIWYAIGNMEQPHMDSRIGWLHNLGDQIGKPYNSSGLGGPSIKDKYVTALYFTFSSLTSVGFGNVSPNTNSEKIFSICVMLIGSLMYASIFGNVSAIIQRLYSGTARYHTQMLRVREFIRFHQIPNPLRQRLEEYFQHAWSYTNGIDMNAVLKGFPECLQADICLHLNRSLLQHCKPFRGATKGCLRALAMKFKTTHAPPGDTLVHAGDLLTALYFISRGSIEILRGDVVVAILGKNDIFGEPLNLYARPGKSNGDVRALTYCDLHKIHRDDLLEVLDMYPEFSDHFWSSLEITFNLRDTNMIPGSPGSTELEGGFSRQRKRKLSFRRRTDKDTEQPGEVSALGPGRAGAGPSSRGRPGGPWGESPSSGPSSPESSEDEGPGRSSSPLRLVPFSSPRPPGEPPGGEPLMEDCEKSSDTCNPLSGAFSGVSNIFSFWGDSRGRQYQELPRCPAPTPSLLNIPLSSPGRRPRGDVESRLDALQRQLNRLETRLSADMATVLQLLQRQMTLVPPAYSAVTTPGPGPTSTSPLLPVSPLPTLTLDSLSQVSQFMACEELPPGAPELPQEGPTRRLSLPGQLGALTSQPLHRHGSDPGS

Compound | hERG current change (%, negative = inhibition) at 10uM [%]
Cc1occc1-c1nnc(SCC(=O)NCCc2ccccc2)n1Cc1ccccc1 | -81.1
CCOC(=O)N1CCN(S(=O)(=O)c2c(C)cc(C)cc2C)CC1 | -5.61
COc1cc(NS(=O)(=O)c2ccc(N)cc2)nc(OC)n1 | 9.57
O=C(NCC1CC1)Nc1ccc(Cl)cc1 | 17.7
CC1CC(C)CN(CC(=O)NC(c2ccccc2)c2ccccc2)C1.O=C(O)C(=O)O (centres unmarked) | -68.4
O=C(c1ccco1)N1N=C(c2ccc(Cl)cc2)CC1c1ccco1 (centres unmarked) | 15
Cl.O=C(COc1ccc(Br)cc1)OCCN1CCCCC1 | 11.8
COc1ccc(-n2c(Cc3cccn3C)nnc2SCC(=O)Nc2nc(C)cs2)cc1 | -6.16
O=C(CSc1nnc2scc(-c3ccccc3)n12)NCc1ccc2c(c1)OCO2 | -21.1
Cc1ccccc1S(=O)(=O)Cc1ccc(C(=O)NCCCN(C)Cc2ccccc2)o1 | -56.2
NC(=O)c1ccc[n+](CC(=O)OCCC23CC4CC(CC(C4)C2)C3)c1.[Cl-] | 11.8
C/C(=N\NC(N)=S)c1cccnc1 | 2.44
CCCCN(CC)Cc1ccc(CNC(=O)Nc2ccccc2)o1 | -9.65
COc1ccc(NC(=O)CN(C)C(=O)c2cccc(S(=O)(=O)N3CCN(c4ccccc4)CC3)c2)cc1 | -3.62
COc1ccc2oc(C(=O)OCC(=O)N3CCCC(C)C3)c(C)c2c1 (centres unmarked) | -39.4
CC(C)(C)OC(=O)N1CCC(c2cc(=O)n3[nH]cc(C(=O)Nc4ccc(F)c(Cl)c4)c3n2)CC1 | 6.92
COc1ccc(C(=O)CC(=O)C(=O)Nc2cccc(C(C)=O)c2)cc1 | 29.9
COc1ccc(Nc2nnc(-c3ccccc3)c3ccccc23)cc1C(=O)N1CCCCC1 | -73
CC1=CCC2C(=O)N(c3ccc(OC(=O)c4ccco4)cc3)C(=O)C2C1 (centres unmarked) | 12
COc1ccccc1/C=N/Nc1nccnc1Cl | -11.5
CC1CCN(C(=O)C(C)OC(=O)CSc2ccc([N+](=O)[O-])cc2)CC1 (centres unmarked) | -50.1
O=C(CSc1nc2ccccc2s1)N/N=C/c1ccccc1C(=O)O | 30.5

Compound | hERG current change (%, negative = inhibition) at 10uM [%]
Cc1cc(NC(=O)c2ccc(F)cc2)n(-c2ccccc2)n1 | -80.2
COc1cc2cc(C(=O)N3CCOCC3)cc(-c3ccc(C)cc3)c2cc1OC | -8.61
COc1ccccc1CCN1CCCC(CN(C)CC(C)(C)CO)C1 (centres unmarked) | -0.609
CC(C)C1CC(CCNCc2ccc(N(C)C)cc2)(c2ccccc2)CCO1 (centres unmarked) | -24.6
Cc1ccn2cc(-c3cccc(NC(=O)c4ccccc4)c3)nc2c1 | -19.6
COc1ccccc1N1CCN(CC(O)COc2ccc(C)c(C)c2)CC1.Cl (centres unmarked) | -55.9
CCn1c(=O)cc(SCC(=O)NCCN2CCN(Cc3ccccc3)CC2)c2ccccc21 | -49.4
CC1(C)CC(=O)c2cn3nc(C(F)(F)F)nc3nc2C1 | 4.21
CCCOC(=S)NC(=O)c1sc2ccccc2c1Cl | 12.3
O=C(COC(=O)C1CCN(S(=O)(=O)c2cccc3cccnc23)CC1)c1ccccc1 | 7.23
c1ccc(OCCCn2ccnc2)cc1 | 16.3
Cc1ccc(S(=O)(=O)NCCOc2cc(C)ccc2C)cc1 | -6.41
COc1cc(NC(=O)C(=O)Nc2ccc3nc4n(c(=O)c3c2)CCCCC4)cc(OC)c1OC | -1.55
COc1ccccc1Nc1nc(N)nc(CN2CCCCCC2)n1 | -57.7
CCOc1cc(-c2nc3ccccn3c2NCC2CCCO2)ccc1O (centres unmarked) | -64.7
Cc1cccc(Nc2nc(-c3c(C)nc4ccccn34)cs2)c1 | 0.479
COc1cc2c(cc1O)[C@@H]1Cc3cc(O)c(OC)cc3[C@H](C2)N1C | 11.3
NC(=O)COc1ccc(-n2cnnn2)cc1 | 32.4
COc1cc(OC)cc(C(=O)/C=C2\Sc3ccccc3N2C)c1 | 9.82
Cc1cc(NC(=O)CSc2nnc(C3CC3)n2Cc2ccccc2)no1 | -8.63
CCOC(=O)C1=C(C)N(CC)C(=S)NC1c1ccc(Cl)cc1 (centres unmarked) | -9.13
Cc1c(C)n2c(SCC(=O)NC3CCCCC3)nnc2[nH]c1=O | -8.13

Compound | hERG current change (%, negative = inhibition) at 10uM [%]
O=C(O)c1ccc(NS(=O)(=O)c2ccc(Cl)cc2)cc1 | 0.513
Cn1c(=O)n(C)c2cc(NS(=O)(=O)c3ccc(F)cc3)ccc21 | 1.38
CN(Cc1ccccc1)C(=O)c1ccc2c(c1)OCCO2 | 5.55
CCOCCCNC(=O)CCc1nnc2n(CCC(C)C)c(=O)c3ccccc3n12 | -22.5
COc1ccc(N2CCN(C(=O)c3oc4ccccc4c3C)CC2)cc1 | -31.9
O=C(O)c1ccccc1C(=O)Nc1ccc(Br)c(C(F)(F)F)c1 | -70.6
CC(C)Oc1ccc(C(CCNCc2ccc(O)cc2)c2ccccc2)cc1 (centres unmarked) | -58.7
O=C(Nc1ccc(S(=O)(=O)Nc2cnc3ccccc3n2)cc1)c1ccccc1Br | -10.5
CCOc1ccc(NC(=O)CN2CCN(c3ccc(F)cc3)CC2)cc1 | -22.2
O=C(COC(=O)c1cc(-c2ccncc2)nc2ccccc12)Nc1ccc2c(c1)OCO2 | 2.21
CCn1c(CN2CCN(CCO)CC2)nc2ccccc21 | 5.04
CCC(=O)N1CCN(c2ccc(Cl)cc2NC(=O)c2ccc(N3CCCC3)c([N+](=O)[O-])c2)CC1 | -6.9
CCOC(=O)c1ccc(N2CCN(C(=O)c3ccccc3)CC2)c(NC(=O)c2ccco2)c1 | -71.5
COc1cccc(OCCOc2ccc(/C=C3/SC(=S)NC3=O)cc2)c1 | 23
Cc1cc(=O)n2nc(N3CCC(C(=O)NCc4ccc(Cl)cc4)CC3)sc2n1 | -70
Cc1ccccc1OCCC(=O)OCC(=O)NCCNC(=O)COC(=O)CCOc1ccccc1C | 4.47
COc1ccc(C(=O)N2CCCC(Nc3ccc(C)c(C)c3)C2)c(OC)n1 (centres unmarked) | -17.7
O=C(CCNC(=O)N1CCn2c1nc1ccccc12)NCc1ccc(F)cc1 | -6.29
CCCCNC(=O)C1c2ccccc2C(=O)N(c2ccc(OC)cc2)C1c1ccc(OC)cc1 (centres unmarked) | -18.6
O=C(CC(SCCO)c1ccc([N+](=O)[O-])cc1)c1ccco1 (centres unmarked) | -35.7
CCC(C)(C)n1nnnc1C(c1ccc(C)cc1)N1CCCC1.Cl (centres unmarked) | -11.7
O=S(=O)(Cc1ccccc1)N1CCN(C/C=C/c2ccccc2)CC1 | -5.88

Compound | hERG current change (%, negative = inhibition) at 10uM [%]
Cc1ccc(S(=O)(=O)N2CCCCC2CCNC(=O)C(=O)NCCc2ccco2)cc1 (centres unmarked) | -33.1
CC(C)c1ccc(S(=O)(=O)c2n[nH]n3c2nc(=O)c2ccccc23)cc1 | -16.7
O=C(NCc1ccccc1Cl)C(=O)NCC1OCCN1S(=O)(=O)c1cccs1 (centres unmarked) | -15
Cc1cccc(NC(=O)c2ccc(C(=O)Nc3cccc(C)c3)nc2)c1 | 23.2
COC(=O)c1[nH]c2ccc(C)cc2c1NC(=O)CCN1CCN(Cc2ccc3c(c2)OCO3)CC1 | -66.1
O=C(CSCc1ccc([N+](=O)[O-])cc1)Nc1ccccc1C(=O)O | 24.7
C#CC[N+](C)(C)CC#Cc1ccccc1.[Br-] | 13.3
COc1cccc(C(=O)Cn2c(Br)nc3c2c(=O)n(C)c(=O)n3C)c1 | -13.1
CCn1cnc2cc(NCc3ccc(OC)cc3)ccc21 | -39.4
Cc1cc(C(=O)COc2cccc([N+](=O)[O-])c2)c(C)n1C1CC1 | -35.7
Cc1ccc(OCC(=O)O/N=C(\N)Cc2ccc([N+](=O)[O-])cc2)cc1C | -32.7
O=c1ccc(-c2ccc(S(=O)(=O)Nc3cccc(Br)c3)o2)n[nH]1 | 14.8
CCN1CCN(CCCN(Cc2ccco2)C(=S)Nc2ccc(Cl)cc2)CC1 | -64.2
Cc1ccc(OCC(=O)N2CCN(S(=O)(=O)c3ccccc3)CC2)c([N+](=O)[O-])n1 | -45.8
C#CCNc1c2c(nc3ncnn13)CC(C)CC2 (centres unmarked) | -10.7
O=C(NCc1cccc(F)c1)C1CCC(=O)N(CCc2cccc(F)c2)C1 (centres unmarked) | -30.7
CCN(C(=O)CSc1nc2ccccc2c(=O)n1C(C)COC)C1CCS(=O)(=O)C1 (centres unmarked) | -22.8
CCN(CC)S(=O)(=O)c1ccc(C(=O)NC2CN3CCC2CC3)cc1 (centres unmarked) | 25.6
Cc1cc2c(C)nc(N/N=C/c3ccc(F)cc3)nc2o1 | -52.7
O=C1Nc2ccc(C(F)(F)F)cc2N2CCCC12 (centres unmarked) | -1.52
